Compound activity as filed in PubChem.
An excerpt weighted towards active compounds, which were near 8.3% of everything screened.
HCMV inh – human cytomegalovirus inhibition; HFF cells, HCMV-luciferase reporter, 72 h; hits give low values; activity change, negative = inhibition, % at 57.5 µM; 410,000 tested, 4.5% active; AID 1259415; in the data active means activity change below about -60%; inconclusive means no clear call, values can overlap the other calls; inactive means above about -39%
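Cell-based, HFFs, 1000 cells/well, 16 h 37C; cpds in DMSO + HCMV-luc, MOI 1 PFU/cell; 72 h 37C; OneGlo luminescence after 5 min RT; norm. to buffer vs Salinomycin 10uM.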
HCV inhibitor – HCV inhibition; Huh7.5.1 HCVcc-Cre infection, luciferase reporter, 44 h; 340,000 tested, 3.4% active; Potency, µM (highest dose often 41.8 µM), usual class: inhibitors
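Cells (1,000/well) were plated 4 h before compound, then infected with HCVcc-Cre virus (~0.5 moi). After 44 h further culture, infection was read as luciferase luminescence following a 15 min substrate incubation at room temperature.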
Marburg entry inh – Marburg virus entry inhibition; 300,000 tested, 1.8% active; Potency, µM (top dose mostly 37.8 µM), hits mostly inhibitors; Marburg virus pseudotyped entry inhibition, cell reporter; calls by dose curve; tested in HEK293 cells
FMDV inh – antivirals against foot and mouth disease virus; 410,000 tested, 1.2% active; FMDV antiviral cell-based qHTS; AID 1159524; Potency, µM (titrated, usually from 57.9 µM), hits mostly inhibitors; calls by dose curve; tested in HEK293T cells; further: read-out not given here; nearly all actives have a fitted effect of over 45% in size
Lassa entry inh – inhibitors of Lassa virus binding or cell entry; Lassa virus pseudotype entry inhibition, cell reporter; Potency, µM (top dose mostly 37.9 µM), hits mostly inhibitors; 300,000 tested, 1.2% active; AID 540256; calls by dose curve; tested in HEK293 cells; further: nearly all actives have a fitted effect of over 50% in size
FBPA Giardia inh – inhibitors of Giardia lamblia fructose-1,6-bisphosphate aldolase | A8B2U2 | purified Giardia FBPA | Potency, µM (highest dose often 59.6 µM), hits mostly inhibitors | 290,000 tested, 0.71% active; further: nearly all actives have a fitted effect of over 55% in size
Target sequence (A8B2U2 whole entry, looked up): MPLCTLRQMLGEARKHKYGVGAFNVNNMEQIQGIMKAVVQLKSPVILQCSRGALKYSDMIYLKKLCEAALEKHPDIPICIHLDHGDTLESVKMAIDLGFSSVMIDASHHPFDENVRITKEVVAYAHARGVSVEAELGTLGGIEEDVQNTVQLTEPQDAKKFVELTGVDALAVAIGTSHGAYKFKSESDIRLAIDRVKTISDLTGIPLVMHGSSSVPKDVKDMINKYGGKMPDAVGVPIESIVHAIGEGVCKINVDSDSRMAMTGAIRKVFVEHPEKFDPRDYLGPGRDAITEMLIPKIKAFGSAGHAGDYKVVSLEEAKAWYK
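Giardia FBPA (40 nM reagent) was preincubated 10 min at RT with compound (up to 57.5 uM final), then substrate plus GAPDH/TPI/NAD/arsenate coupling system with diaphorase/resazurin was added; resorufin fluorescence (525/598 nm) was read after 20 min.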
Hits are given with their value; 0 = inactive; ? = inconclusive; - = no result shown; + = active, no number; ! = not active in a repeat; [ ] = another dose, or the depositor's remark. Unless noted, the call rests on the fitted dose curve; in most records, active means well fitted curve in the direction sought with a large enough effect; inconclusive means small, poorly fitted or top-dose-only effect, or another doubt; inactive means no such curve, though single readings can be large; an effect the other way counts as inactive or inconclusive.

SMILES	HCMV inh	HCV inhibitor	Marburg entry inh	FMDV inh	Lassa entry inh	FBPA Giardia inh
COc1cc2c(cc1OC)-c1c(OC)c(OC)cc3c1[C@H](C2)[N+](C)(C)CC3	-73.7	?	0	?	0	0
CCOc1ccccc1NC(=O)C(=O)Nc1ccc2nc3n(c(=O)c2c1)CCCCC3	0	-	0	?	0	-
CCOc1ccccc1N(C(=O)c1ccco1)C(C(=O)NC1CCCC1)c1cccs1 (centres undefined)	-63	0	?	0	0	-
COc1ccc(O[C@H]2C=C[C@@H](c3ccccc3)O[C@H]2COC(=O)CC/C(C)=N\O[C@@H](C)c2cn([C@H]3COC[C@H]3O)nn2)cc1	-	-	-	-	-	0[12.9 µM]
O=C(COc1ccc2ccccc2c1)NC1CC(=O)N(c2cccc(F)c2)C1 (centres undefined)	0	-	-	0	0	-
O=C(OCC(=O)N1CCCCCC1)c1ccc[nH]c1=O	-60.1	0	-	0	-	-
COc1cccc(-c2nn(C)c3sc(C(=O)NCc4ccco4)cc23)c1	0	7.1µM	0	0	?	0
CCOc1ccc(NS(=O)(=O)c2cc(C(=O)N3CCCC3)ccc2Cl)cc1	0	?	0	0	0	-
C=CCN(c1ccccc1OC)S(=O)(=O)c1cccc(C(=O)OCC(=O)c2c[nH]c3ccccc23)c1	0	?	?	?	9.2µM	0
CCOc1ccc(-n2c(=O)c3sccc3n(CC(=O)Nc3cccc(OC)c3)c2=O)cc1	+	0	-	0	-	0
COc1ccc(Cn2c(=O)c3oc4ccccc4c3n(Cc3ccc(F)cc3)c2=O)cc1	0	-	-	0	0	-
CNC(=S)N/N=C(\C)c1ccc2c(c1)OCO2	-104	0	-	0	-	?
COc1ccc(-n2c(=O)c(CCc3ccccc3)nc3cnc(N4CCN(C)CC4)nc32)cc1	-	-	-	0	-	0
CN(C(=O)CSc1nnc(Nc2ccccc2)s1)c1c(N)n(Cc2ccccc2)c(=O)[nH]c1=O	0	0	0	0	0	0
O=C(N/N=C/c1ccc2c(c1)OCO2)c1cccc2ccccc12	0	0	3.2µM	0	0	0
Cc1cc(NC(=O)COC(=O)c2ccccc2S(=O)(=O)N(C)c2ccccc2)no1	-101	0	?	?	2.5µM	0
CC(C)c1ccc(OCC(=O)Nc2cc(-c3ccccc3)no2)cc1	0	-	0	?	0	-
COc1ccc(-c2c(C#N)c(N)nc3c2CCc2ccccc2-3)cc1OC	0	11.2µM	23.1µM	15.8µM	?	0
COc1cccc(-c2cncnc2NCc2cccc(C)c2)c1	-	-	-	0	-	0
Cc1cccc[n+]1CCCCCCCCCC[n+]1ccccc1C	?	?	?	0	?	0
C=CCn1c(C)cc(C(=O)COC(=O)c2ccc3c(c2)NC(=O)CS3)c1C	?	?	11µM	?	?	0
O=S(=O)(Nc1cccc(-c2ccc(N3CCOCC3)nn2)c1)c1ccc(F)c(C(F)(F)F)c1	0	-	-	0	0	-
CCC(=O)N1CCc2cc(Br)cc(S(=O)(=O)CCC(=O)N(CC)Cc3ccccc3)c21	0	-	0	0	0	-
COC(=O)[C@@H]1[C@@H](c2cccc(C(F)(F)F)c2)NC(=O)N(Cc2ccccc2)[C@@H]1C	-	-	0	-	-	-
COC(=O)N1C(/C=C/c2ccc3c(c2)OCO3)=Cc2ccccc2C1CC(C)=O (centres undefined)	-	-	0	-	-	0[12.9 µM]
SMILES	HCMV inh	HCV inhibitor	Marburg entry inh	FMDV inh	Lassa entry inh	FBPA Giardia inh
CC(C)(C)Nc1ncnc2sc(-c3ccccc3)cc12	-73.2	?	-	?	-	0
COc1ccc(NS(=O)(=O)c2cccc(C(=O)N3CCN(Cc4cc(OC)ccc4OC)CC3)c2)cc1	0	?	0	0	?	-
COc1ccc(OC)c(C(=O)NC2CC(C)(C)Cc3c2cnn3-c2ccccc2)c1 (centres undefined)	-77	13µM	-	?	-	0
CCN1CCN(C(=S)Nc2ccc3nc(N4CCN(C)CC4)cc(C)c3c2)CC1	?	?	?	0	10µM	0
O=C(COC(=O)c1ccccc1)Nc1ccc(Cl)cn1	0	0	0	0	?	0
Cc1ccc(O)c(C(=O)c2cnc3c(c2)COc2ccc(C)cc2-3)c1	0	?	?	0	0	0
CCc1cccc(CC)c1NC(=O)Cn1nnc2sc3c(c2c1=O)CCCC3	0	-	0	0	0	-
CCn1c(=O)c(C(C)=O)nc2ccccc21	-65.7	0	0	0	0	0
CCCCNC(=O)C1=C(N)C(C(=O)Nc2ccc(C)c(S(=O)(=O)N3CCCCC3)c2)SC1=Nc1ccc(C)cc1C (centres undefined)	0	0	12.6µM	0	0	0
COc1ccc(/C=C(/C#N)C(=O)Nc2cccc([N+](=O)[O-])c2)cc1C(=O)O	-101.8	?	0	0	0	0
